Assay outcomes deposited in PubChem by National Center for Advancing Translational Sciences (NCATS).
Shown is part of a subset that was picked to be rich in hits.
Methyltransferases = Primary Screen for Target Class Profiling of Small Molecule Inhibitors of Methyltransferases; AID 1745853, 2022; calls only at 40 µM; 25,000 tested, 3.9% active; purified enzyme, MTase-Glo SAH luminescence; active compounds read low; call rule not given here
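Each enzyme was reacted with SAM and its substrate, with compounds tested once at 40 uM; SAH formed was read by MTase-Glo luminescence.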
Starred values were filed as active, the others as inactive; ! = repeats disagree. % is scaled to controls: 0 for no effect and ±100 for the full control effect.

`N#Cc1cnc2c(Cl)cc(NCc3cn(CCN4CCCCCC4)nn3)cc2c1Nc1ccc(F)c(Cl)c1` gave Methyltransferases active.
`OC(COc1ccccc1CNCC1CCOCC1)CN1CCSCC1` (stereo unspecified) gave Methyltransferases inactive.
For Cn1nc(-c2ccc(C(F)(F)F)cc2)nc2c(=O)n(C)c(=O)nc1-2 the results were Methyltransferases active.
`O=[N+]([O-])c1cc(S(=O)(=O)Nc2ccc(O)c3ccccc23)ccc1Cl` gave Methyltransferases active.
For CCOc1ccc(CN2C(=O)c3cc4sc(CC)cc4n3CC2(C)C(=O)NC2CCCCC2)cc1 (stereo unspecified) the results were Methyltransferases inactive.
CCCN1C(=O)c2c(C(=O)NCc3ccc(OC)cc3)ncn2CC1(C)C(=O)NCc1ccccc1 (stereo unspecified) was read as Methyltransferases inactive.
Screening O=C(C1CCCN1C(=O)c1ccccc1Cl)N1CCC(c2nc3ccncc3[nH]2)CC1 (stereo unspecified) returned Methyltransferases inactive.
For COc1ccc(N2CCN(C(=O)CCc3nnc4n(CCCOC(C)C)c(=O)c5ccccc5n34)CC2)cc1 the results were Methyltransferases inactive.
C=C1C(=O)O[C@@H]2/C=C(/C)CC3C=C(C[C@H](OC(=O)/C(C)=C\C)[C@@H]12)C(=O)O3 (stereo partly specified) was read as Methyltransferases inactive.
Cc1ccc2c(c1)c(-n1cccc1)c1n2CC(C)(C(=O)NC2CCC(C)CC2)N(Cc2ccco2)C1=O (stereo unspecified) was read as Methyltransferases inactive.
For C=C1C(=O)OC2/C=C(\CO)CC/C=C(\C=O)CC(OC(=O)CC(C)C)C12 (stereo unspecified) the results were Methyltransferases active.
For CCCn1c(=O)c2ccc(C(=O)NC3CCCC3)cc2n2c(=O)n(CC(=O)c3cc(C)ccc3C)nc12 the results were Methyltransferases inactive.
Screening COC(=O)c1ncn2c1C(=O)N(Cc1ccccc1)C(C)(C(=O)NC1CCCCCC1)C2 (stereo unspecified) returned Methyltransferases inactive.
For C=C1C(=O)O[C@@H]2/C=C(\CO)CC/C=C(/C=O)C[C@@H](O)[C@@H]12 the results were Methyltransferases active.
For CC1(C(=O)NC2CCCCCCC2)Cc2ccccc2C(=O)N1C1CCCCCC1 (stereo unspecified) the results were Methyltransferases inactive.
For CN1C(=O)c2ccccc2NC(=O)[C@]12O[C@@H]2c1cccc(O)c1 the results were Methyltransferases inactive.
`O=S(=O)(Nc1ccccc1Cl)c1ccc2[nH]c3c(c2c1)CCCC3` gave Methyltransferases inactive.
`CC1(C(=O)NC2CCCCCC2)Cn2c(nc3ccccc32)C(=O)N1C1CCCCCC1` (stereo unspecified) gave Methyltransferases inactive.
`CC1(C(=O)NC2CCCCCC2)Cn2c(cc3sccc32)C(=O)N1Cc1cccs1` (stereo unspecified) gave Methyltransferases inactive.
For COc1ccccc1CNCCCCCCNCCCCCCCCNCCCCCCNCc1ccccc1OC the results were Methyltransferases active.
`COC(=O)C1=C2Nc3ccccc3C23CCN2CCCC(C(C)O)(C1)C23` (stereo unspecified) gave Methyltransferases active.
Screening CC1(C)C2CCC1(C)C(OC(=O)C(O)(CC(=O)O)CC(=O)O)C2 (stereo unspecified) returned Methyltransferases active.
Screening C=CCNC(=O)c1ccc2c(=O)[nH]c3c(C(=O)NC(C)C)sc(=S)n3c2c1 returned Methyltransferases inactive.
`CC1(C(=O)NC2CCCCC2)Cn2c(ccc2-c2ccco2)C(=O)N1CCN1CCCCCC1` (stereo unspecified) gave Methyltransferases inactive.
Cc1cc2[nH]c(=O)[nH]c2cc1S(=O)(=O)NCc1ccc(F)cc1 was read as Methyltransferases inactive.
`CC1(C)CCCC2(C)C(C(=O)O)=CCC12` (stereo unspecified) gave Methyltransferases inactive.
Screening CC1CCCC(NC(=O)C2(C)Cn3c(ccc3-c3ccco3)C(=O)N2Cc2ccccn2)C1C (stereo unspecified) returned Methyltransferases inactive.
For CCCn1c(=O)c2ccc(C(=O)NC(C)C)cc2n2c(SCC(=O)Nc3ccc(C)c(C)c3)nnc12 the results were Methyltransferases inactive.
Screening OC[C@H]1O[C@@H](OC[C@H]2O[C@@H](OC/C=C/c3ccccc3)[C@H](O)[C@@H](O)[C@@H]2O)[C@@H](O)[C@@H]1O returned Methyltransferases inactive.
Screening Cc1ccc(C)c(C(=O)Cn2nc3n(CCc4ccccc4)c(=O)c4ccccc4n3c2=O)c1 returned Methyltransferases inactive.
CC(O)(CC(=O)O)CC(=O)O[C@@H]1[C@@H](O)[C@H](OCCc2ccccc2)O[C@H](CO)[C@H]1O (stereo partly specified) was read as Methyltransferases inactive.
For CCOC(=O)c1cc(Nc2ccccc2)c2cc(Cl)ccc2n1 the results were Methyltransferases inactive.
Screening CCOC(=O)c1cc2n(n1)CC(C)(C(=O)NC1CCCCCC1)N(c1cccc(SC)c1)C2=O (stereo unspecified) returned Methyltransferases inactive.
For CC(C(=O)NCc1cccc(F)c1)n1ccc2cc(S(=O)(=O)N3CCCC3)ccc21 (stereo unspecified) the results were Methyltransferases inactive.
`CC(C)c1cccc2c(-c3ccccc3)cc(-c3ccc(-c4ccc(C(=O)O)cc4)[nH]3)nc12` gave Methyltransferases active.
For COc1cc(N2CCN(C)CC2)ccc1Nc1nccc(-c2cn(C)c3cnccc23)n1 the results were Methyltransferases inactive.
Cc1ccc(C)c(CSc2nnc3n(CC(C)C)c(=O)c4ccc(C(=O)NC(C)C)cc4n23)c1 was read as Methyltransferases inactive.
COc1cncc(Nc2cnc3ccc(-c4ccccc4OC)nn23)c1 was read as Methyltransferases inactive.
`Cn1c(=O)n(C)c2cc(S(=O)(=O)N(Cc3ccco3)C(=O)c3ccncc3)ccc21` gave Methyltransferases inactive.
`CNCc1ccc(-c2[nH]c3cc(F)cc4c3c2CCNC4=O)cc1` gave Methyltransferases active!.
`O=C(O)CCCc1c[nH]c2ccccc12` gave Methyltransferases inactive.
Screening N=C(N)c1ccccc1 returned Methyltransferases inactive.
Screening CC1(C)CC[C@]2(C(=O)O)CC[C@]3(C)C(=CCC4[C@@]5(C)C(=O)C[C@H](O)[C@@](C)(CO)C5CC[C@]43C)[C@@H]2C1 (stereo partly specified) returned Methyltransferases inactive.
CCCn1c(=O)c2ccc(C(=O)NC(C)C)cc2n2c(SCC(=O)Nc3cccc(F)c3)nnc12 was read as Methyltransferases inactive.
`O=C(/C=C/c1ccc(O)c(O)c1)OCc1ccccc1O[C@@H]1O[C@H](CO)[C@@H](O)[C@H](O)[C@H]1O` gave Methyltransferases inactive.
`Cc1c(Cl)cccc1N1C(=O)c2cc(-c3ccco3)nn2CC1(C)C(=O)NC1CCCCC1` (stereo unspecified) gave Methyltransferases inactive.
For CCC(C)NC(=O)c1ccc2c(=O)n(C)c3nn(CC(=O)c4ccc(F)cc4)c(=O)n3c2c1 (stereo unspecified) the results were Methyltransferases inactive.
